This excerpt belongs to a sample that is enriched for hits.
VCAM1 pot: potentiators of TNFa-induced VCAM1 expression, primary screen, imaging, HUVEC, TNFa stimulus, immunofluorescence; HUVEC TNFa-stimulated VCAM-1 immunofluorescence, high-content imaging; scaled per plate to unstimulated/TNFa-only wells; activation, % at 2 µM; AID 808, 2007; 0.19% of 93,000 active;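 active means activation above the screen mean plus 3 SD, with well images confirming the hit on visual review, cut at about 28% in these data, passing the limit was not always enough; inconclusive means activation above that limit but images do not confirm it; inactive means activation not above that limit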;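 further: signal is the number of cytoplasmic VCAM-1 stained grains per positive cell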
VCAM1 pot conf: potentiators of TNFa-induced VCAM1 expression, confirmation, imaging, HUVEC, triplicate retest | AID 1034, 2008 | activation, % at 2 µM | 230 tested, under 10 active | HUVEC TNFa-stimulated VCAM-1 immunofluorescence imaging | shares compounds with VCAM1 pot;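 active means activation above 30% in triplicate retests at 2 µM, then confirmed by visual review of the well images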;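 further: scaled per plate between unstimulated and TNFa-stimulated DMSO control wells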
* = called active by the depositor.

How did CCOC(=O)c1nnc2c(Br)c(-c3ccccc3)nn2c1C do in these assays?
VCAM1 pot: 4.9

How did CC(=O)NC1=NN(C(C)=O)C2(CCCCC2)S1 do in these assays?
VCAM1 pot: 8.1

Results for COc1cc(NC(=S)NC(=O)c2ccc(C)cc2C)ccc1NC(=O)c1cccs1 ?
VCAM1 pot: -5.1

Results for O=c1c2ccccc2nc(/C=C/c2ccc([N+](=O)[O-])o2)n1CCCO ?
VCAM1 pot: -57.6

What do the screens show for `CCc1nnc(NC(=O)CN2CCOCC2)s1`?
VCAM1 pot: 85.1*; VCAM1 pot conf: -10.4

Results for Cc1cccc(N2CCN(C(=O)NCc3ccc(Cl)cc3)CC2)c1 ?
VCAM1 pot: -16.9

How did Cc1nc2ccccc2n1CC(O)COCC1CC=CCC1 (configuration not stated) do in these assays?
VCAM1 pot: inconclusive; VCAM1 pot conf: -13.2

Results for COc1ccc(CCC(=O)NCCc2cn3c(C)csc3n2)cc1 ?
VCAM1 pot: 0.7

Results for O=S(=O)(Nc1ccc(Cc2ccncc2)cc1)c1ccc(Br)cc1 ?
VCAM1 pot: 6.5

What do the screens show for `Cc1nc(-c2cccnc2)sc1C(N)=O`?
VCAM1 pot: -3.7

How did COC(=O)[C@H](Cc1ccccc1)NC(=O)N1CCN(Cc2ccccc2)CC1 do in these assays?
VCAM1 pot: -6.1

Results for CCc1nnc(NC(=O)c2cc3c(s2)CCCCC3)s1 ?
VCAM1 pot: 9.0

Results for O=C1CN=C(Nc2cccc(C(F)(F)F)c2)N1C1CCCC1 ?
VCAM1 pot: 6.9

How did CCOC(=O)CNC(=O)CSc1nc2sc(C)c(C)c2c(=O)n1C do in these assays?
VCAM1 pot: -4.4

Results for CCOC(=O)C1(P(=O)(c2ccc(Cl)cc2)c2ccc(Cl)cc2)CCC1 ?
VCAM1 pot: -0.6

What do the screens show for `O=C(O)C1CC=CCC1C(=O)N1CCCC1` (configuration not stated)?
VCAM1 pot: -82.2

What do the screens show for `CCN1CCCC1CNC(=O)Cn1cnc2sc(C)c(S(=O)(=O)N3CCC(C)CC3)c2c1=O` (configuration not stated)?
VCAM1 pot: 48.1*; VCAM1 pot conf: -1.7

Results for C/C=C(\C)CN1CCN(c2ccc(C)cc2)CC1 ?
VCAM1 pot: -7.9

How did CCOC(=O)c1ccc(NC(=O)Nc2ccc(S(N)(=O)=O)cc2)cc1 do in these assays?
VCAM1 pot: 2.1

What do the screens show for `CC(C)Oc1ccc(C2C(C(=O)c3ccco3)=C(O)C(=O)N2CCCN(C)C)cc1` (configuration not stated)?
VCAM1 pot: -22.7

Results for NC(=O)C1CCN(C(=O)CSc2ccccn2)CC1 ?
VCAM1 pot: 41.0*; VCAM1 pot conf: -6.1

Results for CCOC(=O)c1ccccc1-c1csc(NS(=O)(=O)c2ccc(Cl)cc2)n1 ?
VCAM1 pot: -10.2

What do the screens show for `CCOC(=O)N1CCC(NC(=O)c2ccc(CS(=O)(=O)c3ccc(OC)cc3)o2)CC1`?
VCAM1 pot: -84.6

What do the screens show for `CNc1nc(OCCNC(=O)Nc2ccccc2)nc(N2CCOCC2)n1`?
VCAM1 pot: 0.2

What do the screens show for `O=C(CSc1ccc2c(c1)OCCO2)NCC1CCCO1` (configuration not stated)?
VCAM1 pot: 3.3

How did O=C(N/N=C/c1cc2c(cc1Cl)OCO2)c1ccccn1 do in these assays?
VCAM1 pot: 1.3

What do the screens show for `Cc1ccc(S(=O)(=O)NCCCNC(=O)c2ccccc2)cc1`?
VCAM1 pot: 2.1

Results for CCc1nnc(SCC(=O)N2CCCc3ccccc32)nc1CC ?
VCAM1 pot: inconclusive; VCAM1 pot conf: -22.0

What do the screens show for `CCCCCC1CC(CC(C)C(=O)Nc2nncs2)C(=O)O1` (configuration not stated)?
VCAM1 pot: 6.4

How did COc1ccc(-c2cc(O)cc(O)c2)cc1 do in these assays?
VCAM1 pot: -0.9

What do the screens show for `CC1CCN(c2ccccc2NC(=S)NC(=O)c2ccco2)CC1`?
VCAM1 pot: -6.2

How did CCCNC(=O)CCC(NS(=O)(=O)c1ccc(C)cc1)C(=O)NCCC (configuration not stated) do in these assays?
VCAM1 pot: 73.0*; VCAM1 pot conf: -13.7

How did Cc1nonc1NCn1nnc2ccccc21 do in these assays?
VCAM1 pot: 0.2

What do the screens show for `O=C(Nc1ccc2c(c1)CCC2)C1COc2ccccc2O1` (configuration not stated)?
VCAM1 pot: 2.2

Results for O=C(Cn1cc(C(=O)c2ccco2)c2ccccc21)NCc1ccco1 ?
VCAM1 pot: -9.5

Results for O=C(CCn1nnc(-c2cccs2)n1)N1CCc2ccccc2C1 ?
VCAM1 pot: 35.5*; VCAM1 pot conf: 2.2

What do the screens show for `COC(=O)c1ccc(C(=O)OC)c(NC(=O)CSCc2ccc(Br)cc2)c1`?
VCAM1 pot: -8.0

How did O=C(COc1ccc(Br)cc1)N1CCN(c2ccccc2)CC1 do in these assays?
VCAM1 pot: 7.7

Results for COc1ccc(C(=O)OCC(=O)NCc2ccco2)cc1S(=O)(=O)N1CCN(c2cccc(Cl)c2)CC1 ?
VCAM1 pot: -8.9

Results for CCOC(=O)C1=C(CSc2nc3c(cc2C#N)CN(C)CC3)OC(N)=C(C#N)C1c1ccccc1 (configuration not stated) ?
VCAM1 pot: -95.7

What do the screens show for `CCN(CC)S(=O)(=O)c1ccc(C(=O)NCCCN=C2NS(=O)(=O)c3ccccc32)cc1`?
VCAM1 pot: -48.5

How did CC(C)NC(=O)CSc1nnc(-c2ccc(C(C)(C)C)cc2)n1C do in these assays?
VCAM1 pot: inconclusive; VCAM1 pot conf: -15.3

Results for C=CCc1cccc2cc(C(=O)N3CCN(C(=O)c4ccco4)CC3)c(=O)oc12 ?
VCAM1 pot: -2.8

How did Cc1nc(-c2ccccc2)cc(N2CCCC2)n1 do in these assays?
VCAM1 pot: 61.4*; VCAM1 pot conf: -7.7

How did O=C(COC(=O)c1cccnc1Cl)c1cccc(Cl)c1 do in these assays?
VCAM1 pot: -2.8

How did Cc1ccc(N2CC(C(=O)Nc3ccccc3C(=O)NC3CCCCC3)CC2=O)cc1C (configuration not stated) do in these assays?
VCAM1 pot: 19.3

Results for O=C(NCc1ccco1)c1sc2cc(F)ccc2c1Cl ?
VCAM1 pot: 43.7*; VCAM1 pot conf: -10.2

Results for c1ccc2cc(OCc3nc4ccccc4[nH]3)ccc2c1 ?
VCAM1 pot: 65.5*; VCAM1 pot conf: -4.5

What do the screens show for `CCN(CC)S(=O)(=O)c1ccc(NC(=O)C(C)N(c2ccccc2)S(C)(=O)=O)cc1` (configuration not stated)?
VCAM1 pot: 37.7

What do the screens show for `CCCC(=O)NCCCc1nc2ccccc2n1CCC`?
VCAM1 pot: -3.7

How did CS(=O)(=O)N1CCCC(C(=O)NCc2ccc(F)cc2Cl)C1 (configuration not stated) do in these assays?
VCAM1 pot: -8.0

How did CN(C)C(=O)Cn1c(SCC(=O)NC2CCCCC2)nc2ccccc21 do in these assays?
VCAM1 pot: 1.2

What do the screens show for `Clc1ccc2nc(C3CCN(Cc4nnnn4C4CCCCC4)CC3)[nH]c2c1`?
VCAM1 pot: 60.2*; VCAM1 pot conf: -3.6
